BoNT-A LC inh2: BoNT/A light chain protease inhibitors, primary screen, biochemical, flow cytometry, MLPCN library; actives 0.17% (n = 360,000); inhibition, % at 10 µM; multiplex microsphere protease substrate cleavage; in the data active means inhibition above about 30%; further: plate controls were buffer without enzyme for full effect and enzyme alone for no effect
GDH-TPI inh: GDH-TPI coupling enzyme inhibitors, primary screen, artefact control for M. tuberculosis FBA inhibitor project, biochemical, absorbance, full deck; GDH-TPI coupled enzyme counterscreen, NADH absorbance; actives 1.2% (n = 360,000); AID 588335, 2011; inhibition, % at 4.8 µM; in the data active means inhibition above about 30%;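 further: 0% = DMSO wells and 100% = wells lacking the enzyme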
FBA Mtb inh: Mtb FBA enzyme inhibitors, primary screen, biochemical, fluorescence, strain H37Rv. actives 2.3% (n = 360,000). inhibition, % at 1 µM. Fructose-bisphosphate aldolase (Mycobacterium tuberculosis (strain ATCC 25618 / H37Rv)), …. AID 588726, 2011. purified M. tuberculosis FBA, fluorescence read-out; in the data active means inhibition above about 27%;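 further: 0% = vehicle and 100% = reference inhibitor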
Target sequence (P9WQA3 whole entry, looked up): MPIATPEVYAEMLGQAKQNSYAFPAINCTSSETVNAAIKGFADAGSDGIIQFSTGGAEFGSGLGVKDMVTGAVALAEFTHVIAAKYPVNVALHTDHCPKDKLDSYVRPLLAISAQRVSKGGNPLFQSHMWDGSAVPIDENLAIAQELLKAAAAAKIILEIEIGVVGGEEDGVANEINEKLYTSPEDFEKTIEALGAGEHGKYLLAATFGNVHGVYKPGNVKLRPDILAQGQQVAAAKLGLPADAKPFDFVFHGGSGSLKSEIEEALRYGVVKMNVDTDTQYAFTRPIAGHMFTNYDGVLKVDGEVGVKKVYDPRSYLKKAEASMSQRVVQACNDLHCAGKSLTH
Autofluor counter: flagged as autofluorescent in microsphere protease counterscreen | actives 3.1% (n = 360,000) | compound autofluorescence counterscreen, microsphere flow cytometry; hits give high values | fluorescence intensity (concentration not given with the values); in the data active means fluorescence intensity above about 16000
Anthrax LF inh2: Bacillus anthracis LF protease inhibitors, primary screen, biochemical, multiplex microsphere, MLPCN library; multiplex microsphere protease cleavage assay; inhibition, % at 10 µM; actives 0.12% (n = 360,000); in the data active means inhibition above about 30%; further: plate controls were buffer without enzyme for full effect and enzyme alone for no effect
BoNT-F LC inh: BoNT/F light chain protease inhibitors, primary screen, biochemical, flow cytometry, MLPCN library; Multiplex microsphere protease cleavage assay; inhibition, % at 10 µM; actives 0.22% (n = 360,000); in the data active means inhibition above about 35%, passing the limit was not always enough; further: plate controls were buffer without enzyme for full effect and enzyme alone for no effect
BoNT-A LC CP2: BoNT/A light chain protease inhibitors, confirmation, biochemical, flow cytometry, cherry pick 2; multiplex microsphere protease cleavage assay; AID 602325, 2012; shares compounds with BoNT-A LC inh2; inhibition, % at 10 µM; actives 10% (n = 150); in the data active means inhibition above about 24%
Anthrax LF CP2: Bacillus anthracis LF protease inhibitors, confirmation, biochemical, multiplex microsphere; shares compounds with BoNT-A LC inh2; multiplex microsphere protease cleavage assay; inhibition, % at 10 µM; actives 7% (n = 150)
BoNT-F LC CP2: BoNT/F light chain protease inhibitors, confirmation, biochemical, flow cytometry, cherry pick 2. shares compounds with BoNT-A LC inh2. multiplex microsphere protease cleavage assay. inhibition, % at 10 µM. actives 7% (n = 150). AID 602336, 2012
Starred values were filed as active, the others as inactive; ? = inconclusive; . = no result given; + = active, no number. In the library only some 6.6% were active in any assay of this set; here they are far more common. Unless noted, no stated cut-off is given here; in the data, active means inhibition above about 25%; inactive means the rest.

SMILES	BoNT-A LC inh2	GDH-TPI inh	FBA Mtb inh	Autofluor counter	Anthrax LF inh2	BoNT-F LC inh	BoNT-A LC CP2	Anthrax LF CP2	BoNT-F LC CP2
COC(=O)c1ccccc1-c1c2ccc(=N)cc-2oc2cc(N)ccc12	9	5	-6	34738*	61*	62*	15	-9	-35
Cn1ccc2c(-c3ccccc3F)cc3c(c21)C1CCC3C1 (configuration not stated)	3	.	13	5841	-8	2	2	-3	-1
COc1cccc2cc(C(=O)NCC3CCCO3)c(=O)oc12 (configuration not stated)	-1	11	2	3351	-2	-5	.	.	.
Cc1cccc(-c2noc(-c3csc([C@@H]4C[C@H](O)[C@@H](CO)O4)n3)n2)c1	0	-4	-3	3616	2	-2	.	.	.
Cn1ccc2c(-c3ccc(C(=O)O)cc3)cc3c(c21)C1CCC3C1 (configuration not stated)	0	.	+	6150	8	10	3	1	8
Cn1c(N)c(C(=O)COC(=O)c2ccc3c(c2)C(=O)N(c2ccc(Cl)cc2)C3=O)c(=O)n(C)c1=O	-1	-8	-1	4275	-5	-1	.	.	.
O=C(Nc1cccc(C(F)(F)F)c1)c1cc(-c2ccco2)on1	-1	1	-1	3180	0	7	.	.	.
CCCOc1ccc(C(=O)NNC(=S)NC(=O)c2cc(-c3ccc(Cl)cc3)nc3ccccc23)cc1	1	15	-5	4353	4	-23	.	.	.
COCCCn1c(=O)c2ccccc2n(CC(=O)N2CCCc3ccccc32)c1=O	0	-10	2	5782	-1	-1	.	.	.
Cc1cc2cc(CNC(=O)Nc3ccc(Cl)c(Cl)c3)ccc2n1C	35*	-2	2	2226	-117	-123	10	-6	-38
COc1cc(NC(=O)c2ccc3c(c2)OCO3)c2ncccc2c1	0	3	-5	4102	-5	3	.	.	.
COc1ccc(C(=O)NCc2ccc3c(c2)cc(C)n3C)cc1	95*	13	1	1203	-37	-82	8	9	13
O=C(O/N=C(\c1ccccc1)c1ccncc1)c1ccccc1Cl	0	-10	-2	4458	-3	0	.	.	.
Cc1cc2ccccc2n1CCNC(=O)C1CCCCC1	96*	7	2	2400	27	-27	4	2	6
O=C1CCCN1CN(C(=O)c1ccccc1)c1ccc(F)cc1	.	8	3	.	.	.	.	.	.
O=C(O)CCn1c(SCCOc2ccccc2)nc2ccccc21	-2	3	-2	4065	3	?	.	.	.
COc1ccc(C2C(C#N)=C(N)Oc3c2c(C)nn3-c2ccccc2)cc1Cn1nc(C)c([N+](=O)[O-])c1C (configuration not stated)	0	20	0	5906	-4	1	.	.	.
Cc1cccc2c1NC1(CCCC1)CC2C (configuration not stated)	7	7	3	4778	-6	+	3	-2	+
CCOc1ccc(CC(=O)NCc2ccc3c(c2)cc(C)n3C)cc1	81*	5	0	2221	-8	-29	3	-1	5
Cc1ccc(OC2CCN(C(=O)[C@H]3O[C@@H](n4ccc(N)nc4=O)[C@H](O)[C@@H]3O)CC2)cc1	-1	.	0	5430	-1	-7	.	.	.
COc1ccc(OC)c(Cc2nnc(CCC(=O)NC3CCCCC3)o2)c1	0	14	0	4993	0	3	.	.	.
O=C(NNC(=S)Nc1ccc(Br)cc1)c1cccnc1	-1	17	-1	6090	-2	3	.	.	.
COc1ccc(NC(=O)c2ccc3c(=O)n4c(nc3c2)CCCCC4)cc1	-1	8	3	5847	0	-3	.	.	.
COCCN(C(=O)CSc1cc(C)c2ccccc2n1)c1c(N)n(CC(C)C)c(=O)[nH]c1=O	1	12	3	3731	-1	-3	.	.	.
COc1ccccc1CN(C)C(=O)CN1CCN(C(=O)c2cccs2)CC1	.	3	0	.	.	.	.	.	.
SMILES	BoNT-A LC inh2	GDH-TPI inh	FBA Mtb inh	Autofluor counter	Anthrax LF inh2	BoNT-F LC inh	BoNT-A LC CP2	Anthrax LF CP2	BoNT-F LC CP2
Cc1cccc(NC(=O)NCc2ccc3[nH]c(C)cc3c2)c1	50*	5	10	2613	-87	-97	3	1	12
O=C(NCc1ccccc1)c1cc(C2CCCCN2S(=O)(=O)c2ccccc2)on1 (configuration not stated)	0	10	1	3725	5	-2	.	.	.
COc1ccccc1Cc1c(-c2ccc(C#N)cc2)nc2c(Cl)cc(C(F)(F)F)cn12	9	.	.	10081	8	1	11	3	1
Nc1ccc(-c2cc3ccccc3c(=O)o2)cc1	2	30	2	3763	2	-3	.	.	.
CCN(CC)c1ccc2cc(S(=O)(=O)c3ccc(Cl)cc3)c(=O)oc2c1	68*	16	9	3309	42*	21	26*	25*	15
COc1ccc(-c2nc3cc(C)c(Br)c(C)n3c2Cc2ccccc2C(F)(F)F)cc1OC	1	.	.	5906	-8	-7	2	-2	-2
COc1ccc(NC(=O)N(C)C[C@@H]2OCc3cnnn3CCCC(=O)N([C@@H](C)CO)C[C@H]2C)c(OC)c1	0	-4	-2	3862	-1	-2	.	.	.
COc1ccccc1-c1cc2c(c3c1ccn3C)C1CCC2C1 (configuration not stated)	12	.	7	4225	30*	-10	4	0	-6
Cc1onc(-c2ccccc2Cl)c1C(=O)NCc1ccc2c(c1)cc(C)n2C	83*	6	1	2004	-75	-87	49*	20	-40
COc1ccc(CNc2nc3nc(C)c(Cl)c(C)n3n2)cc1	-2	6	4	4098	2	14	.	.	.
Cn1ccc2c(-c3ccc(C(C)(C)C)cc3)cc3c(c21)C1CCC3C1 (configuration not stated)	-1	.	3	5412	-5	0	2	-3	-4
Cc1cc2ccccc2n1CCNC(=O)C1CC1	69*	6	1	3417	44*	23	9	10	4
CCN(CC)c1ccc(-c2sc(Nc3ccccc3)n[n+]2-c2ccc(F)cc2)cc1	27	17	14	17190*	44*	1	7	14	3
CCOc1ccccc1N(C)S(=O)(=O)c1ccc2[nH]cc(C(=O)N(CCOC)CCOC)c(=O)c2c1	-2	12	12	3666	0	-2	.	.	.

Bioassay records (PubChem BioAssay)
